Out of some 360,000 compounds screened, about 2,000 (0.56%) were called active. Not shown: some 2% with an inconclusive outcome. Shown is part of a subset that was picked to be rich in actives. Values without a mark were called inactive. No stated cut-off is given here; in the data, active means activity change below about -65%; inconclusive means mostly about -30% to -63%; inactive means weaker than that.
molecular target: Homeobox protein SIX1 (Homo sapiens) + Protein phosphatase EYA2 (Homo sapiens) (UniProt Q15475+O00167); experiment: qHTS Assay for Inhibitors of the Six1/Eya2 Interaction; conditions: AlphaScreen GST-Six1/His-Eya2 binding, biochemical; stronger effect = lower value
Sequence (O00167 whole entry, looked up): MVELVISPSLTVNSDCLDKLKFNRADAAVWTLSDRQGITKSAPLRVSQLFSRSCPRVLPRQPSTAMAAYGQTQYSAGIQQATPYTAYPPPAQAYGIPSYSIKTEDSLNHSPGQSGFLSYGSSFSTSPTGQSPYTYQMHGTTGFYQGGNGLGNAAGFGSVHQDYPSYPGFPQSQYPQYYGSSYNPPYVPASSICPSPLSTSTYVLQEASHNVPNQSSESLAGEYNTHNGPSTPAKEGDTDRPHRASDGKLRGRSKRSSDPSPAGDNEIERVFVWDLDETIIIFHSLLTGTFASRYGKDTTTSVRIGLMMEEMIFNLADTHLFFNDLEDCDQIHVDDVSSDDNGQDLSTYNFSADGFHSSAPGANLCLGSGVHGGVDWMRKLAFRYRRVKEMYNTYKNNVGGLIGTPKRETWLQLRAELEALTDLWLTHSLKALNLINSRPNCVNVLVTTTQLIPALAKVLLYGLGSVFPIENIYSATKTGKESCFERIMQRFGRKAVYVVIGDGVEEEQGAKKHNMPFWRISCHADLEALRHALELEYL
Sequence (Q15475 whole entry, looked up): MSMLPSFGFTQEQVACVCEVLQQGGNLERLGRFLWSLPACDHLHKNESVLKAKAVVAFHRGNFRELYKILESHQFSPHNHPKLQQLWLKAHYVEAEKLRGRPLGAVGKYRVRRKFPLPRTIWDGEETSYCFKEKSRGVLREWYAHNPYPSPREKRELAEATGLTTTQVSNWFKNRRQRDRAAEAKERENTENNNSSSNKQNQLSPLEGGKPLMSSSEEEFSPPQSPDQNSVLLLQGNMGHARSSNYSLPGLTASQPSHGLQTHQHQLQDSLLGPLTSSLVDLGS
Summary of the method: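 AlphaScreen luminescence read after one hour at 37 °C in darkness. Pin-transferred compounds met GST-Six1 and His-Eya2 protein (5X stock 250 nM/500 nM) plus glutathione donor and Ni-chelate acceptor beads (5X, 50 ug/mL).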
On the % scale 0 is the no-effect control and ±100 the full control effect.

SMILES	activity change
Cc1cccc(C)c1NC(=O)C(c1cccc(F)c1)N1CCN(C)CC1 (stereo unspecified)	1.36%
O=[N+]([O-])c1ccccc1S(=O)(=O)Nc1cccc2cccnc12	-91.7% (active)
CC(=O)N1c2ccc(S(=O)(=O)N3CCC(C(=O)NCc4ccc(F)cc4)CC3)cc2CC1C (stereo unspecified)	-0.504%
COc1cccc(CN(C)C(=O)CC[C@H]2O[C@@H](n3cnc4c(NC(=O)c5ccccc5)ncnc43)[C@H](O)[C@@H]2O)c1	-3.33%
COc1ccc(COC[C@H](CC(C)C)N2CCN(C(=O)c3cccc(C(F)(F)F)c3)CCC2=O)cc1	9.97%
CC1(C(=O)NCc2ccccc2)CSCC(=O)N1CCCn1ccnc1 (stereo unspecified)	-4.73%
CNc1ccc(NC(C)=O)cc1[N+](=O)[O-]	-0.656%
COc1ccc(S(=O)(=O)Nc2ccc(F)cc2)c(C)c1C	-0.291%
COC(=O)C1(C(=O)OC)C[C@H](c2ccccc2)N(Cc2ccccc2OC)[C@@H]1c1ccccc1	1.28%
CC(C)(C)Nc1nc(-c2ccccn2)nc2ccccc12	-89.4% (active)
Cc1cc(C)c(S(=O)(=O)N(C)CC(=O)NCC2CCCO2)c(C)c1 (stereo unspecified)	3.65%
O=[N+]([O-])c1ccc2nc(-c3ccccn3)[nH]c2c1	-72.6% (active)
COC(=O)[C@@]1(Sc2ccc(C)cc2)CC(=O)N(c2cccc(SC)c2)[C@@H]1c1ccccc1	-16.4%
Cc1cc(Br)cn2c(Cc3ccccc3C(F)(F)F)c(C3CCCCC3)nc12	11.6%
O=C(COc1cc(Cl)c(Cl)cc1Cl)NCCc1ccccn1	-7.95%
CCC(C(=O)Nc1c(C)cccc1C)n1c(-c2cc(C)cs2)nc2ccccc21 (stereo unspecified)	4.28%
CC[C@]1(c2ccccc2OC)C(=O)N(C(=O)OC)N1C(=O)OC	-0.457%
Nc1nnnn1/N=C/c1cccc(Br)c1	-1.52%
Cc1nccn1-c1ccc(NC(=O)[C@H]2O[C@@H](n3ccc(=O)[nH]c3=O)[C@H](O)[C@@H]2O)cc1	1.11%

SMILES	activity change
O=C1CN(C(=O)c2ccccc2F)C(c2ccc(F)cc2)c2cc(F)ccc2N1 (stereo unspecified)	10.1%
Cc1ccc(/C=C/C(=O)OCC(=O)Nc2cccnc2Cl)cc1	-0.924%
Brc1ccccc1/C=N/Nc1nc2ccccc2o1	-4.05%
COC(=O)[C@]12CCCCC=C1N(CCC1=CCCCC1)C(=O)[C@H](CC(=O)NCC1CCCCC1)C2	-2.3%
Cc1c(NC(=O)CSc2cccc3cccnc23)c(=O)n(-c2ccccc2)n1C	-90.9% (active)
Cc1ccc(-c2ccc(C3=CC(=O)CC(C)(C)C3=O)cc2)cc1	-1.02%
COc1ccc(C(=O)/C=C/Nc2ccccn2)cc1	3.99%
Cc1c(N=Nc2ccc(N(C)C)cc2)c(=O)n(-c2ccccc2)n1C	-7.33%
Nc1nonc1-n1nnc(C(=O)N/N=C\c2ccncc2)c1CN1CCCCC1	-5.55%
CN1CCN(C(=O)c2ccc(NC(=O)c3ccc(Br)o3)cc2)CC1	1.67%
Cc1ccc(NC(=O)c2nc[nH]c2C(=O)N[C@@H](CCCCNC(=O)OC(C)(C)C)C(=O)OC(C)(C)C)cc1	-3.47%
O=C(Nc1ccc(Br)cc1)c1cc(S(=O)(=O)Nc2ccccn2)ccc1Cl	-3.31%
C/C(=N/NC(=O)CCc1ccccc1)c1ccco1	2.7%
Cc1nn(C)cc1C(=O)NNC(=S)Nc1ccc(Cl)cc1	0.473%
Cc1cccc(NC(=O)c2cc(N3C(=O)CCC3=O)ccc2Cl)n1	3.08%
CCn1c(/C=N/NC(=O)c2ccc(OC)cc2)nc2ccccc21	-12.5%
CC(C)NC(=O)C(=O)NCCCOC(C)C	7.72%
O=c1[nH]c2ccccc2n2c(-c3ccccc3)nnc12	-65.3% (active)
Cc1nc2ccccc2c(C(=O)O)c1-c1ccccn1	7.28%

SMILES	activity change
CC1(C(=O)NCc2ccccc2)CSCC(=O)N1CCCN1CCOCC1 (stereo unspecified)	-1.18%
Cc1ccc(/C=N/NC(=O)CSc2nc3ccccc3o2)cc1	-87.1% (active)
CCC(C)C(CO)NC(=O)/C=C/[C@H]1O[C@@H](n2cnc3c(NC(=O)c4ccccc4)ncnc32)[C@H](O)[C@@H]1O (stereo partly specified)	-67.4% (active)
NCCCCCC(=O)N/N=C/c1ccc2nccnc2c1	4.58%
Cn1c(CNc2nc(-c3ccccc3)cs2)nnc1SCC(=O)c1ccccc1	-73.7% (active)
C=CCOCCN(C)C1=NS(=O)(=O)c2ccccc21	-3.42%
Nc1c(C(=O)c2cccs2)sc2nsc(SCCN3CCCCC3)c12	19.7%
Cc1ccc(-c2c(N)nc3ncccn23)cc1	-9.22%
CCN(CC)CCOc1ccc2c(c1)C(=NNC(=O)c1ccccn1)c1cc(OCCN(CC)CC)ccc1-2	-74.3% (active)
CO[C@@H]1CN(C)C(=O)c2cc(NC(=O)C3CC3)ccc2OC[C@H](C)N(C(=O)CN2CCOCC2)C[C@@H]1C	-0.378%
COc1ccc(OC)c(CN2C(=O)CCC2(C)c2nnnn2Cc2ccccc2)c1 (stereo unspecified)	0.523%
Nc1nnnn1/N=C/c1cccs1	2.77%
COC(=O)[C@]12CCCCC=C1N(CCC1=CCCCC1)C(=O)[C@H](CC(=O)N1CCSCC1)C2	-5.23%
O=C(COc1ccccc1)Nc1nonc1NC(=O)COc1ccccc1	-6.13%
CCN1CCN(C(c2cccnc2)c2cc(Cl)c3cccnc3c2O)CC1 (stereo unspecified)	-90.1% (active)
O=C(N/N=C/c1ccccc1O)/C(=C/c1ccccc1)CCO	-80.4% (active)
Cc1ccc(S(=O)(=O)c2cc3c(=O)n4cccc(C)c4nc3n(CCc3ccccc3)c2=N)cc1C	0.223%
Cc1cccc(C)c1NC(=O)C(c1ccc(C(F)(F)F)cc1)n1c(=O)c(-c2ccco2)nc2ccccc21 (stereo unspecified)	-0.0756%

Reference: PubChem BioAssay AID651725 (National Center for Advancing Translational Sciences (NCATS), 2012)
